# In the library only some 0.43% were active in any assay of this set; here they are far more common.
# aGal spleen mod = alpha-galactosidase A (human) modulation | P06280 | human spleen homogenate, 4MU-alpha-Gal fluorescence, 40 min | Potency, µM (titrated, usually from 80 µM), for the others: at the top dose activity change, negative = inhibition, hits mostly inhibitors | 240,000 compounds, 0.008% hits | AID 2107;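 further: potency means the concentration at half of the fitted maximal effect; 0% = enzyme with vehicle and -100% = no enzyme basal signal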
# Target sequence (P06280 32-429 limits assumed): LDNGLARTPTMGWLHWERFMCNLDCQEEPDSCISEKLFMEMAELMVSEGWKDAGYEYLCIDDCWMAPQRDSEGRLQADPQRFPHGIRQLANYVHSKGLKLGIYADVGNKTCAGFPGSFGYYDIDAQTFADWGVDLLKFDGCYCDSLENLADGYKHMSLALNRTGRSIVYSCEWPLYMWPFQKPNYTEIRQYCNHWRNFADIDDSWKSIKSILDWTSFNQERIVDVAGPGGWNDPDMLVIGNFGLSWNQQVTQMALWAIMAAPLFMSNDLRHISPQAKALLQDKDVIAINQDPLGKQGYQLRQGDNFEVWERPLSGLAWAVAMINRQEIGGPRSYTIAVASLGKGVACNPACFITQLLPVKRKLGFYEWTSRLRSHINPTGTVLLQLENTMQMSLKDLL
#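 Spleen homogenate 1 ug + cpd (titration) + 4-MU-alpha-D-galactopyranoside 1 mM; 37C 40 min; 50 mM citrate/phosphate pH 5.0, 0.01% Tween-20; stop pH 10; fluorescence 365/440; AC50 via Hill.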
# GLA inh pH 4.5 = inhibitors of human alpha-galactosidase A at pH 4.5; purified enzyme, 4-MU-alpha-Gal fluorescence, pH 4.5; activity change, negative = inhibition, % at 105 µM; 230,000 tested, under 10 active;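 further: 0% = full activity with enzyme and -100% = basal without enzyme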
# N370S GC mod = inhibits or activates N370S mutant glucocerebrosidase | P04062 | N370S GC spleen homogenate, 4MU-glucoside fluorescence | Potency, µM (series often up to 59.4 µM), inactives show at the highest dose activity change, negative = inhibition, hits mostly inhibitors | 330,000 compounds, 0.092% hits | AID 2101;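 further: potency means the concentration at half of the fitted maximal effect; 0% = full enzyme activity and -100% = no enzyme basal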
# aGlu spleen mod = inhibitors or activators of human alpha-glucosidase in spleen homogenate; Potency, µM (top dose mostly 79.9 µM), without a hit: at the highest dose activity change, negative = inhibition, most hits filed as inhibitors; 240,000 compounds, 0.006% hits; human spleen homogenate, 4-MU-alpha-glucoside fluorescence; P10253;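 further: potency means the concentration at half of the fitted maximal effect; 0% = enzyme with vehicle and -100% = no enzyme basal signal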
#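 AC50 values come from Hill-equation fits of concentration-response data, normalized to no-enzyme and full-activity controls. Enzyme source: 1 ug human spleen homogenate; 1 mM fluorogenic 4-MU glucoside, pH 5.0 citrate buffer, 37 C, 40 min.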
# GAA glycogen = GAA glycogen-cleavage inhibition or activation. P10253. recombinant GAA, glycogen substrate, Amplex Red glucose oxidase fluorescence. Potency, µM (top dose mostly 76.4 µM), for inactives: at the highest dose activity change, negative = inhibition, usual class: inhibitors. 300,000 compounds, 0.38% hits. AID 2100;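 further: potency means the concentration at half of the fitted maximal effect; 0% = full enzyme reaction and -100% = no-enzyme basal signal; the screen sought inhibitors and activators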
#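 Recombinant human enzyme (4 nM); glycogen substrate; 37 C, 40 min, pH 5.0. Readout: coupled glucose oxidase/Amplex Red fluorescence.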
# GAA inh = blocks human lysosomal alpha-glucosidase | P10253 | purified human GAA, 4-MU-alpha-glucoside fluorescence | Potency, µM (top dose mostly 76.9 µM), for inactives: at the top dose activity change, negative = inhibition, usual class: inhibitors | 200,000 compounds, 0.005% hits;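 further: potency means the concentration at half of the fitted maximal effect; plate controls were uninhibited enzyme wells for no effect and no-enzyme background for full effect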
#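 Fluorogenic assay: 4 nM human alpha-glucosidase with 400 uM 4-methylumbelliferyl-alpha-D-pyranoside in 50 mM citrate/phosphate, 0.005% Tween-20, pH 5.0, 20 min at room temperature. Compounds tested up to 77 uM; AC50 from Hill fits.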
# Starred values were filed as active, the others as inactive; ? = inconclusive; nt = not tested or not shown; ! = repeats disagree; [ ] = another dose, or the depositor's remark. The call rests on the fitted dose curve; in most records, active means well fitted curve in the direction sought with a large enough effect; inconclusive means small, poorly fitted or top-dose-only effect, or another doubt; inactive means no such curve, though single readings can be large; an effect the other way counts as inactive or inconclusive.
SMILES,aGal spleen mod,GLA inh pH 4.5,N370S GC mod,aGlu spleen mod,GAA glycogen,GAA inh
CC1CCc2c(sc3nnn(Cc4ccccc4)c(=O)c23)C1 (centres undefined),nt,nt,nt,nt,-9.3%[76.3 µM],nt
O=C(Cn1c(=O)n(Cc2ccccc2)c(=O)c2sc3ccccc3c21)Nc1ccccc1,nt,nt,nt,nt,7.94µM*,nt
CC(=O)c1ccc(NC(=O)COc2ccccc2-c2nc(C)no2)cc1,nt,nt,nt,nt,7.08µM*,nt
CN1C(=O)/C(=C/C=C2\SCCN2C)N(C)C1=S,-2.6%,-10.9[21.1 µM],-10.1%,-3.1%,11.2µM*,?
Oc1ccc(Nc2nc(-c3ccc(O)cc3)cs2)cc1,2.0%,8.5,15.8µM*,0.1%,24.9µM*,-2.0%
Cc1ccc(S(=O)(=O)N2CCN(C(=O)N(c3ccccc3)c3ccccc3)CC2)cc1,-16.7%,-0.5,nt,-27.0%,?,25.1µM*
COCCCNC(=S)Nc1ccc(C)cc1,10.3%,-10.1,2.6%,4.6%,-0.4%,nt
O=C(Nc1cc(S(=O)(=O)N2CCOCC2)ccc1N1CCOCC1)c1cc(=O)[nH]c2ccccc12,-7.1%,-11.3,4.4%,-17.5%,28.2µM*,?
Cc1cccc(C)c1Nc1c(-c2ccsc2)nc2cccc(C)n12,nt,nt,nt,nt,-19.3%[76.3 µM],nt
S=C(NCc1ccncc1)Nc1ccccc1,0.5%,3.5,-4.1%,2.9%,9.3%,4.6%
O=C1c2ccccc2C(=O)N1CCc1c[nH]c2ccc(O)cc12,0.7%,3.8,4.8%,1.3%,3.14µM*,?
Cc1cc(C)nc(-n2nc(C)cc2Nc2ccccc2)n1,-0.7%,-2.3,23.9%,-6.5%,-19.7%,-15.3%
CCOC(=O)C1=C(CNCc2ccccc2)NC(=O)NC1c1ccc(C)cc1 (centres undefined),nt,nt,nt,nt,3.8%[76.3 µM],nt
Cc1ccc(CCNS(=O)(=O)c2ccc3c(c2)CCN3C(=O)CCC(=O)O)cc1,nt,nt,nt,nt,-4.8%[76.3 µM],nt
S=C(NCc1ccncc1)Nc1ccc(Br)cc1,nt,nt,17.8µM*,nt,-6.0%[76.3 µM],nt
CC(=O)OCC1OC(C#CC2=CCCCC2)C=CC1OC(C)=O (centres undefined),-5.3%[17.5 µM],nt,-1.4%[12.8 µM],-2.4%[17.4 µM],nt,nt
CC1(C)CC(=O)C2=C(C1)N=C1c3ccccc3C(=O)C1C2c1ccc(Cl)cc1 (centres undefined),2.9%,-17.9,14.1µM*,-4.3%,-5.4%,0.7%
CC(C)(C)NC(=O)C(c1ccncc1)N(Cc1cccs1)C(=O)Cn1nnc(-c2cccs2)n1 (centres undefined),1.2%,-1.7,3.3%,-4.3%,28µM*,-6.6%
O=C1CC(c2ccc(F)cc2)c2c(c3ccccc3[nH]c2=O)O1 (centres undefined),nt,nt,nt,nt,13.4%[76.3 µM],nt
Oc1ccc(Nc2nc(-c3cccnc3)cs2)cc1,nt,nt,6.6%,nt,17.8µM*,nt
O=S(=O)(Nc1cc(O)cc2cccnc12)c1ccc(Cl)s1,4.2%,nt,-5.0%,7.4%,nt,nt
Cc1ccc(N(C)C(=O)N2CCN(S(=O)(=O)c3ccc(C)cc3)CC2)cc1,-2.5%,-9.0,0.8%,-27.5%,-1.0%,?
COC(=O)C1=C(C)N(Cc2ccccc2)C2=C(C(C)=O)C(c3ccccc3)[C@@](O)(C(=O)OC)C(=O)N2C1c1ccccc1 (some centres undefined),-1.2%[17.5 µM],nt,12.6%[12.8 µM],2.5%[17.4 µM],nt,nt
CCCC(=O)NC(=S)Nc1cccc2c(O)cccc12,1.7%,4.7,-7.8%,8.1%,8.91µM*,-3.8%
CC1(C)Cc2c(c(-c3ccccc3)nc3[nH][nH]c(=O)c23)CO1,6.6%,0.2,1.5%,-4.8%,5.01µM*,-2.3%
CCOC(=O)Cc1csc(NC(=O)NC2(C(F)(F)F)Oc3cc(Cl)c(Cl)cc3O2)n1,-1.8%,5.3,4.9%,1.3%,8.84µM*,-0.5%
CSc1ccc2c(c1)C(N1CCN(C)CC1)Cc1ccccc1S2 (centres undefined),16.7%,-5.1,17.8µM*!,5.0%,7.1%,nt
N#CC(=C(/N)Sc1ccccc1N)/C(C#N)=C(/N)Sc1ccccc1N,-1.3%,-1.8,-19.5%,-3.3%,nt,nt
